Pf growth 96h: Primary qHTS for delayed death inhibitors of the malarial parasite plastid, 96 hour incubation; Potency, µM (top dose mostly 28.7 µM), most hits filed as inhibitors; AID 504834, 2011; P. falciparum luciferase reporter growth, 96 h; 320,000 tested, 6.9% active
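96 h incubation, 37 C, 5% CO2, of luciferase-reporter P. falciparum-infected RBCs (2% hematocrit, 0.05% parasitemia final) with test compounds; endpoint luminescence.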
Cycloheximide cs: Cycloheximide Counterscreen for Small Molecule Inhibitors of Shiga Toxin; cell reporter, cycloheximide protein synthesis inhibition counterscreen; max response, %; 300,000 tested, 12% active; AID 2314, 2010; in the data active = max response mostly above about 13%, no sharp cut-off; inactive = mostly below about 14%; note: read at 38.3 µM for the half of the compounds with a filed dose
Shiga toxin inh: A qHTS for Small Molecule Inhibitors of Shiga Toxin | Vero cells, Shiga toxin protein synthesis inhibition reporter | inhibition, % at 38.7 µM | 290,000 tested, 9.2% active | AID 2315, 2010; in the data active = inhibition mostly above about 28%, no sharp cut-off; inactive = mostly below about 43%
Pf growth 48h: Primary qHTS for delayed death inhibitors of the malarial parasite plastid, 48 hour incubation; 310,000 tested, 5.9% active; Potency, µM (doses to about 28.7 µM), actives largely listed as inhibitors; P. falciparum luciferase growth in erythrocytes, 48 h; AID 504832, 2011
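In quantitative HTS format, infected erythrocytes bearing luciferase-reporter parasites were treated for a single generation at 37 C. Luminescence after adding detection reagent served as the growth measure.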
Sm TGR inh: qHTS Assay for the Inhibitors of Schistosoma Mansoni Peroxiredoxins; Schistosoma mansoni thioredoxin glutathione reductase (TGR), Q962Y6; purified TGR, DTNB reduction, TNB absorbance 405 nm; Potency, µM (series often up to 114 µM), actives largely listed as inhibitors; 360,000 tested, 3% active; AID 485364, 2010; note: nearly all actives have a fitted effect of over 60% in size
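Kinetic colorimetric format: TGR-catalysed, NADPH-driven DTNB reduction monitored via TNB absorbance. Enzyme dispensed at 20 nM; compound exposure 15 min at room temperature before reaction start.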
NS1 inh: qHTS Assay for Inhibitors of Influenza NS1 Protein Function | Potency, µM (top dose mostly 46.1 µM) | 270,000 tested, 0.4% active | AID 2326, 2010; calls by dose curve; note: actives are rising curves; nearly all actives have a fitted effect of over 50% in size
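Compounds were scored for reversing the slow growth caused by influenza A NS1 in S. cerevisiae, measured by optical density at 600 nm. Assay medium contained 2% galactose at pH 6.0; NS1-free yeast of the same strain were the positive control.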
Hits are given with their value; – = inactive; ? = inconclusive; · = not tested or not shown; ! = not active in a repeat; [ ] = dose if it differs, or a comment. Most compounds without a hit are left out; they make up all but 21% or so of the library. Unless noted, calls come from the whole dose curve; as a rule, active = well fitted curve in the direction sought with a large enough effect; inconclusive = small, poorly fitted or top-dose-only effect, or another doubt; inactive = no such curve, though single readings can be large; an effect the other way counts as inactive or inconclusive.

SMILES	Pf growth 96h	Cycloheximide cs	Shiga toxin inh	Pf growth 48h	Sm TGR inh	NS1 inh
COc1ccc(C(=O)Nc2ccccc2C(=O)OCc2cc(=O)n3nc(C4CC4)sc3n2)cc1	·	·	·	·	–	·
Nc1cc2nn(-c3ccccc3)nc2cc1Cl	–	32	141	–	–	·
c1ccc(NC2=NCCN2CCC2CCCC2)cc1	–	–	–	–	–	–
O=C(CSc1nc2ccccc2c(=O)n1NC(=O)c1ccccc1)c1ccccc1	–	41	74	–	–	–
COc1ccccc1CN1CC(C(=O)NC2(c3ccccc3)CC2)CCC1=O (stereo not drawn)	–	–	–	–	–	–
CCCCN(C(=O)CSCC(=O)Nc1ccc(C)cc1)c1c(N)n(CC(C)C)c(=O)[nH]c1=O	–	·	·	?	–	·
COc1ccc(CN(C(=O)c2oc3cc(C)c(C)cc3c2C)C2CCS(=O)(=O)C2)cc1OC (stereo not drawn)	2.94µM	–	–	?	–	–
CCN1C(=NCCOC)N[C@@H](CCc2ccccc2)[C@H](C(=O)OC)[C@H]1C	17µM!	–	–	–	–	–
Cc1[nH]n(-c2nc(-c3ccc(Cl)cc3)cs2)c(=O)c1N=Nc1ccc(O)cc1	6.57µM	–	–	?	–	–
C/C(=N\NC(=O)C(=O)Nc1cc(Cl)ccc1Cl)c1ccncc1	–	–	–	–	–	–
Cc1ccc(NC(=O)c2nnn(Cc3ccccc3)c2N)cc1C	·	·	·	·	–	·
COc1ccc(-c2cc(C(=O)Nc3ccc(C(N)=O)cc3)c3ccccc3n2)cc1	?	16	65	–	–	–
N#Cc1ccsc1NC(=O)c1cccc(-n2cnnn2)c1	–	10.1	–	–	–	–
C/C=C/c1ccc(OCC(=O)OCC)c(OC)c1	–	14	–	?	·	–
Cc1nc(SCC(=O)Nc2cc(Cl)ccc2[N+](=O)[O-])nc(C)c1C	–	–	–	–	?	–
O=S(=O)(CCN1CCSCC1)c1ccccc1	–	–	–	–	–	–
CCOCCc1nn2c(=O)cc(COC(=O)c3ccccc3NC(=O)c3ccc(C)cc3)nc2s1	·	·	·	·	–	·
O=C(Nc1cccc(C(F)(F)F)c1)c1ccc2nc(N3C(=O)CCC3=O)sc2c1	–	–	–	–	–	–
CCOC(=O)c1ccccc1NS(=O)(=O)c1cnn(CC)c1C	–	–	–	–	–	–
Cc1ccc(S(=O)(=O)N2CCN(C(=O)CCC(=O)NCc3cccc(C(F)(F)F)c3)CC2)cc1	–	·	·	?	–	·
O=C(NCCc1ccc2c(c1)OCCO2)c1cccc(F)c1	–	51.3	43.4	–	–	–
CCCc1nc2oc3c(NCC4CCCO4)ncnc3c2c2c1COC(C)(C)C2 (stereo not drawn)	–[5.75 µM]	–	–	–	–	–
O=C(CSc1ncccn1)NCc1ccccc1	–	18	–	–	–	–
COc1ccc(CC(=O)NNS(=O)(=O)c2ccc(F)cc2)cc1OC	–	–	–	–	–	–
COc1cccc(CNC(=O)C2=C(C)C(=O)OC23CCC(C)CC3)c1 (stereo not drawn)	–	–	–	?	–	–
SMILES	Pf growth 96h	Cycloheximide cs	Shiga toxin inh	Pf growth 48h	Sm TGR inh	NS1 inh
CCNc1nc(NCC)nc(Oc2ccc(OCC)nn2)n1	–	–	–	–	–	?
O=C(Cc1cccs1)NNC(=S)NCc1ccco1	–	–	–	–	–	–
C=CCOc1ccc(C2=NOC(C(=O)Nc3ccc4c(c3)OCCO4)C2)cc1 (stereo not drawn)	–	–	–	–	–	–
Cc1ccc(/C=C2\SC(=S)N(CCCC(=O)Nc3ccc(O)cc3)C2=O)cc1	–	18.3	38.8	?	–	–
COc1ccc(N=Cc2c(O)[nH]c3ccccc23)cc1	–	37.0	39.8	–	–	–
c1nnc(-c2ccc3c(c2)OCO3)o1	–	–	–	–	–	·
O=C(Nc1ccc(C(F)(F)F)cc1)C1(c2ccccc2)CC1	–	12	–	–	–	–
O=C(COC(=O)C1=COCCO1)Nc1ccccc1	–	52.4	64.1	–	–	·
Cc1onc(-c2c(Cl)cccc2Cl)c1C(=O)N1CCc2ccccc21	–	–	–	8.3µM	–	–
c1cc(-c2nnc3sc(C4CCCCC4)nn23)ccn1	?	–	–	?	–	–
COCC(=O)Nc1cc([N+](=O)[O-])ccc1C	–	–	–	–	–	–
C/C(Cn1nc([N+](=O)[O-])cc1C)=N\NC(=O)c1cccc(Br)c1	–	30.9	–	–	–	–
Cc1ccc(-c2nn(-c3ccccc3)cc2CN(Cc2ccccc2)C(=O)c2ccco2)o1	11.7µM	–	–	·	–	–
COc1ccc(-n2ccn(Cc3ccccc3Cl)c(=O)c2=O)cc1OC	·	·	·	·	–	·
CCC(C)Sc1cccc(-c2nc3ccc(C)cn3c2NCc2ccccc2)c1 (stereo not drawn)	13µM	·	·	3.3µM	–	·
CCn1c(COc2ccc(Cl)cc2)nnc1SCC(=O)Nc1ccc2c(c1)OCO2	10µM	–	–	–	–	–
Cc1cc(N/N=C/c2ccccc2O)nc(-c2ccccc2O)n1	–	25	46	?	–	–
CSc1nnc(CNS(=O)(=O)c2ccc(F)cc2)n1C	?	–	–	–	–	–
COc1ccc(C(=O)N(c2ccc(OC)cc2)S(=O)(=O)c2ccc3c(c2)n(C)c(=O)n3C)cc1	·	·	·	·	–	·
Cc1cnc(CN2CCc3c([nH]c4ccccc34)C2CC(C)C)[nH]1 (stereo not drawn)	–	–	–	13µM	–	–
O=C(CNC(=O)c1ccccc1)NCC1COc2ccccc2O1 (stereo not drawn)	–	–	–	·	–	–
Cc1ccccc1CC(=O)Nc1ccc2c(c1)CCC2	–	–	–	–	–	–
CC/C(=N/O)C(=O)c1ccc(Br)cc1	?	–	–	–	–	·
Cc1ccccc1-c1noc(CCC(=O)NCc2ccco2)n1	–	–	–	–	28µM	–
Cc1ccc(S(=O)(=O)NCc2ccco2)cc1C(N)=O	–	–	–	–	–	·
O=C(c1ccc(F)cc1F)N1CCCC(c2nc(-c3ccc(F)cc3)no2)C1 (stereo not drawn)	–	17	–	–	–	–
COC(=O)c1sc(NC(=O)c2ccc(C)o2)nc1C	?	47	147	–	–	–
CCn1ccnc1CN(C)C(=O)c1cc(COc2c(F)cccc2F)on1	?	–	–	–	–	–
N#Cc1cc2sc3nnc(-c4ccncc4)n3c2cc1C#N	?	–	–	13µM	–	–

Screens deposited in PubChem by National Center for Advancing Translational Sciences (NCATS).
